Measurements: the supplement of paper PMC6522484
± gives the standard deviation of the averaged measurements.

Experiments:
DLD1 [1] = assay: cell viability (CellTiter-Glo) relative to plate median (fraction of plate median); higher = more viable cells; settings: 5 µM; treatment time 24 h; reporter: 7TFP
In short: (§1)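 Two independent replicates were averaged for each reported value. Library compounds were applied at a final 5 µM for 24 h to colorectal cancer cell lines stably expressing lentiviral TCF/Wnt firefly luciferase reporters. Firefly luciferase or CellTiterGlo luminescence from each well was normalised to the plate median.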

HCT116 = assay: as above; settings: 5 µM; treatment time 24 h; reporter: TCF4/Wnt
In short: as §1

SW480 [2] = assay: as above; settings: 5 µM; treatment time 24 h; reporter: 7TFP
In short: as §1

DLD1 [3] = assay: TCF/Wnt firefly luciferase reporter signal relative to plate median (fraction of plate median); higher = higher Wnt reporter signal; settings: 5 µM; treatment time 24 h; reporter: 7TFP
In short: as §1

SW480 [4] = assay: as above; settings: 5 µM; treatment time 24 h; reporter: 7TFP
In short: as §1

| Structure (SMILES) | cell viability (DLD1 [1]) | cell viability (HCT116) | cell viability (SW480 [2]) | TCF/Wnt firefly luciferase reporter signal (DLD1 [3]) | TCF/Wnt firefly luciferase reporter signal (SW480 [4]) |
| --- | --- | --- | --- | --- | --- |
| O=C(O)CCCC[C@@H]1CCSS1 (racemic) | 1.06 ± 0.071 | 1.01 | 0.986 ± 0.035 | 0.856 ± 0.032 | 0.96 ± 0.023 |
| O=c1n(CCCN2CCN(c3cccc(Cl)c3)CC2)nc2ccccn12 | 1.005 ± 0.0071 | 0.987 ± 0.12 | 1.01 ± 0.014 | 1.08 ± 0.28 | 0.971 ± 0.083 |
| O=C1NC(Cc2ccc(O)cc2)C(=O)N2CCCC12 (stereo not given) [cyclo(prolyltyrosyl)] | 0.9655 ± 0.0021 | 0.95 ± 0.023 | 1.025 ± 0.0071 | 0.998 ± 0.2 | 0.887 ± 0.05 |
| CCCCC[C@H](CC(=O)O)C(=O)O | 0.996 ± 0.091 | 0.953 ± 0.095 | 0.974 ± 0.03 | 1.15 ± 0.085 | 1.03 ± 0.021 |
| CN[C@H](CC(=O)O)C(=O)O | 0.99 ± 0.028 | 0.966 ± 0.049 | 0.957 ± 0.0042 | 1.02 ± 0.014 | 0.85 ± 0.045 |
| CC(=O)O[C@@H]1CC2C(C)(C)C(=O)CC[C@]2(C)C2CC[C@]3(C)C(=CC(=O)O[C@H]3c3ccoc3)[C@@]21C (stereo not given in full) | 1.05 ± 0.12 | 1.06 ± 0.17 | 1.07 ± 0.092 | 1.06 ± 0.11 | 0.949 ± 0.087 |
| O=C(O)c1ccccc1Nc1ccccc1 | 1.08 ± 0.15 | 1.03 ± 0.14 | 1.04 ± 0.057 | 1.09 ± 0.099 | 0.911 ± 0.17 |
| C=CCSCC(N)C(=O)O (stereo not given) | 1.015 ± 0.0071 | 0.976 ± 0.15 | 1.01 ± 0.05 | 0.923 ± 0.027 | 0.923 ± 0.02 |
| O=c1[nH]c(=O)n([C@H]2C[C@H](O)[C@@H](CO)O2)cc1C(F)(F)F | 1.07 ± 0.042 | 1.03 ± 0.05 | 1.03 ± 0.014 | 0.818 ± 0.16 | 0.886 ± 0.013 |
| CCc1cn([C@H]2C[C@H](O)[C@@H](CO)O2)c(=O)[nH]c1=O | 0.9885 ± 0.0021 | 0.968 ± 0.073 | 1.01 ± 0.023 | 1.03 ± 0.14 | 1.08 ± 0.085 |
| COc1cc(C)c2c(=O)cc(-c3ccccc3)oc2c1 | 0.991 ± 0.027 | 0.884 ± 0.083 | 1 ± 0.041 | 1.18 ± 0.092 | 1.14 ± 0.014 |
| COc1c(C)c2c(c(O)c1C/C=C(\C)CCC(=O)O)C(=O)OC2 | 1.03 ± 0.12 | 0.802 ± 0.03 | 1.03 ± 0.065 | 1.045 ± 0.0071 | 1.14 ± 0.11 |
| C[C@H](CCC(=O)O)[C@H]1CC[C@H]2[C@@H]3CC[C@@H]4C[C@H](O)CC[C@]4(C)[C@H]3C[C@H](O)[C@]12C | 0.982 ± 0.025 | 1.04 ± 0.11 | 1 ± 0.024 | 1.03 ± 0.13 | 1.01 ± 0.053 |
| COC(=O)c1c(OC)cc2c(c1C)Oc1c(Cl)c(O)c(Cl)c(C)c1C(=O)O2 | 1.02 ± 0.036 | 1.04 ± 0.014 | 0.99 ± 0.0042 | 1.05 ± 0.085 | 0.954 ± 0.028 |
| Cc1ccc(S(=O)(=O)NC(=O)NN2CCCCCC2)cc1 | 0.911 ± 0.047 | 0.918 ± 0.018 | 0.968 ± 0.019 | 0.881 ± 0.071 | 0.998 ± 0.031 |
| CC(C)(CO)C(O)C(=O)NCCCO (stereo not given) | 1.05 ± 0.16 | 1.06 ± 0.028 | 1.07 ± 0.064 | 0.992 ± 0.068 | 0.978 ± 0.074 |
| CCCc1cc(C(N)=S)ccn1 | 0.972 ± 0.022 | 1.05 ± 0.021 | 0.976 ± 0.063 | 1.015 ± 0.0071 | 1.04 ± 0.021 |
| O=C(O)c1ccc2c(c1)OCO2 | 0.927 ± 0.12 | 1.09 ± 0.078 | 0.948 ± 0.033 | 0.927 ± 0.022 | 0.866 ± 0.12 |
| FC(F)(F)COCC(F)(F)F | 0.944 ± 0.047 | 0.922 ± 0.041 | 0.99 ± 0.029 | 0.762 ± 0.016 | 0.825 ± 0.1 |
| C[C@@H]1NC(=O)[C@@H](N)CNC(=O)[C@H](C2CCNC(=N)N2)NC(=O)/C(=C/NC(N)=O)NC(=O)[C@H](CNC(=O)CC(N)CCCN)NC1=O.N=C1NCC[C@H]([C@@H]2NC(=O)/C(=C/NC(N)=O)NC(=O)[C@H](CNC(=O)C[C@@H](N)CCCN)NC(=O)[C@H](CO)NC(=O)[C@@H](N)CNC2=O)N1 | 1.03 ± 0.052 | 0.993 ± 0.081 | 0.996 ± 0.076 | 0.816 ± 0.0071 | 0.871 ± 0.093 |
| CN1CCOC(c2ccccc2)c2ccccc2C1 (stereo not given) | 0.915 ± 0.048 | 0.997 ± 0.1 | 1 ± 0.014 | 0.9875 ± 0.0035 | 0.883 ± 0.12 |
| CC[C@H]1OC(=O)[C@H](C)[C@@H](O[C@H]2C[C@@](C)(OC)[C@@H](O)[C@H](C)O2)[C@H](C)[C@@H](O[C@@H]2O[C@H](C)C[C@H](N(C)C)[C@H]2O)[C@](C)(OC)C[C@@H](C)C(=O)[C@H](C)[C@@H](O)[C@]1(C)O | 0.858 ± 0.099 | 0.931 ± 0.0071 | 1.05 ± 0.042 | 0.996 ± 0.021 | 1.125 ± 0.0071 |
| COC(C)c1cccc2nc3c(C(=O)O)cccc3nc12 (stereo not given) [Saphenic acid methylether] | 1.03 ± 0.052 | 1.13 ± 0.028 | 1.04 ± 0.028 | 0.907 ± 0.1 | 1.15 ± 0.14 |
| C[C@]12CCC[C@H](O1)c1c(cc3c(c1O)C(=O)c1c(O)cc(O)cc1C3=O)O2 [Averufin (Isoform B, Compound ID 7395)] | 1.09 ± 0.14 | 1.01 ± 0.014 | 1.03 ± 0.054 | 1.02 ± 0.035 | 0.942 ± 0.14 |
| CC(=O)OCC(=O)[C@@]1(O)CC[C@H]2[C@@H]3C[C@H](C)C4=CC(=O)C=C[C@]4(C)[C@H]3[C@@H](O)C[C@@]21C [6alpha-METHYLPREDNISOLONE ACETATE] | 1.03 ± 0.05 | 0.957 ± 0.22 | 0.994 ± 0.037 | 0.904 ± 0.15 | 0.937 ± 0.073 |
| Cn1ccnc1S | 0.997 ± 0.047 | 1.04 ± 0.021 | 0.981 ± 0.021 | 0.988 ± 0.088 | 0.95 ± 0.071 |
| CCCCCCc1ccc(O)cc1O.Nc1c2ccccc2nc2ccccc12 | 1.03 ± 0.056 | 0.829 ± 0.0071 | 1.1 ± 0.057 | 1.98 ± 0.34 | 0.848 ± 0.045 |
| CCC(=O)OCC(=O)[C@@]1(OC(=O)CC)[C@H](C)CC2C3C([C@@H](O)C[C@@]21C)[C@@]1(C)C=CC(=O)C=C1C[C@H]3Cl (stereo not given in full) | 1.01 ± 0.014 | 1.02 ± 0.014 | 0.975 ± 0.0057 | 0.9755 ± 0.0078 | 0.926 ± 0.049 |
| CC(=O)OCC(=O)[C@H]1CC[C@H]2[C@@H]3CC=C4C[C@@H](O)CC[C@]4(C)[C@H]3CC[C@]12C | 1.04 ± 0.05 | 1.03 ± 0.057 | 1.04 ± 0.028 | 1.01 ± 0.13 | 0.975 ± 0.064 |
